B2AR ag – agonists of human beta-2 adrenergic receptor inducing internalization | P07550 | Am2.2-beta2AR cells, FAP receptor internalization, flow cytometry | response, % (concentration not given with the values) | 340,000 tested, 0.43% active | AID 504454;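 active = response above a set limit, near 3 SD of response in nonfluorescent compounds, cut at about 42% in these data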
TLR4 MyD88 comp – inhibitors of human TLR4-MyD88 binding. inhibition, % at 8.4 µM. O00206+Q99836. AID 861. 200,000 tested, 0.18% active. HeLa CL3-4 TLR4/MyD88 BLA complementation, FRET ratio; in the data active = inhibition above about 25%
NOD2-RIPK2 inh – NOD2-RIPK2 protein interaction inhibition | CHO BLA complementation NOD2-RIPK2, CCF4 ratio | inhibition, % at 4.98 µM | 360,000 tested, 0.38% active | AID 624267; in the data active = inhibition above about 21%
Target sequence (O43353 whole entry, looked up): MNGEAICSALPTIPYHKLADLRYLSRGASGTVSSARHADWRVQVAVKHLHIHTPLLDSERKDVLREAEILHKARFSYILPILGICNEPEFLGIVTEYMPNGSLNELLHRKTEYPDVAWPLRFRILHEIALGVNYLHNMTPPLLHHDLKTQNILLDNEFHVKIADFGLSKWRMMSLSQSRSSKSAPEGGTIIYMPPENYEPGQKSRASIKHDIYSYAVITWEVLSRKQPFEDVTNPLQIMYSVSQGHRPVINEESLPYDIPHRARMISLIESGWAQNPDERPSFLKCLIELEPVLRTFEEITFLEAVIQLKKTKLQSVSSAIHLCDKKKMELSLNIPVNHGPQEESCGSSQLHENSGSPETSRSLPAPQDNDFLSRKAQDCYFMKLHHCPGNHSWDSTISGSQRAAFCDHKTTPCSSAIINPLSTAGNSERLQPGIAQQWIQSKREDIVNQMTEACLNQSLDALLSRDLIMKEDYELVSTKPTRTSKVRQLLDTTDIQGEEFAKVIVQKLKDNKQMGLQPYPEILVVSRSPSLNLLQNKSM
A1 inh – inhibitors of the anti-apoptotic protein A1, read as caspase activation; AID 2462; MEF A1-2A-BIM cells, Caspase-Glo 3/7 luminescence, 3 h; percent of clofoctol response, vehicle zero; caspase activation, % (test concentration not listed); 330,000 tested, 0.066% active;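 active = over half of replicate activation scores above 10%, or exactly half above 10 with the replicate mean above 10; inconclusive = replicate mean below 10 yet half the replicates above 10; inactive = over half of replicates below 10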
TLR9-MyD88 inh – inhibitors of human TLR9-MyD88 binding | 340,000 tested, 0.21% active | CHO BLA complementation TLR9-MyD88, CCF4 FRET ratio | inhibition, % at 4.98 µM | AID 504734 | Q9NR96+Q99836;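 active = inhibition above the mean over all tested compounds plus 3 SD, cut at about 21% in these data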
NTR1 ag – activates human neurotensin receptor 1; NTR1-U2OS beta-arrestin-GFP spot imaging, agonist mode; P30989; activation, % at 20 µM; 330,000 tested, 0.17% active;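 active = activation at or above 40% of the spot to cytoplasm intensity ratio, with at least 20 cells analyzed; inconclusive = wells under 20 cells, flagged as cytotoxic or low count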
Large screens that a line does not name were inactive; ! = a repeat was not active. Hits are enriched below; roughly 0.97% of the tested compounds scored in any of these assays.

CN(CC(=O)N1CCN(c2cccc(Cl)c2)CC1)S(=O)(=O)c1cccs1	B2AR ag 53.0
CCN(CC)CCN(C(=O)c1ccc2c(c1)OCCO2)c1nc2cc3c(cc2s1)OCO3	none (no result: TLR4 MyD88 comp)
Clc1ccc2c(N/N=C/c3ccc(Br)cc3)ccnc2c1	B2AR ag 61.1 (no result: NTR1 ag)
CC1OC(CC(=O)O)CC2=C1C(=O)c1c(O)cccc1C2=O (stereo not given)	B2AR ag 75.2, NOD2-RIPK2 inh 78.0 (no result: TLR4 MyD88 comp, A1 inh, NTR1 ag)
CCc1nc2c(OCc3cccc(Cl)c3)cccn2c1N(C)C(=O)C1CC1	none (no result: B2AR ag, TLR4 MyD88 comp, A1 inh, TLR9-MyD88 inh, NTR1 ag)
COC(=O)c1ccc(CSC(=N)N)o1	none
CSC[C@@H]1NC(=S)N(c2ccc(C)cc2)C1=O	A1 inh 23
O=C1C(=Cc2ccncc2)CCCc2ccccc21	none (no result: B2AR ag, TLR4 MyD88 comp, A1 inh, NTR1 ag)
COc1ccc(NC(=O)C(=O)N/N=C\c2ccc(CNC(=O)C(=O)Nc3ccc(C)c(C)c3)o2)c(OC)c1	A1 inh 23.6 (no result: B2AR ag, TLR4 MyD88 comp, NOD2-RIPK2 inh, TLR9-MyD88 inh)
O=C(NCCOc1ccccc1)c1ccccc1Cl	none (no result: TLR4 MyD88 comp)
COc1ccc(NC(=O)c2cccc(N3C(=O)C4C5CCC(C5)C4C3=O)c2)cc1 (stereo not given)	none (no result: TLR4 MyD88 comp)
C#CCOCCOCCOCCNc1nc(N2CCN(C(=O)CCCCCCCCCCNC(=O)Cn3cc(CCCCCN)nn3)CC2)nc(N2CCN(C(=O)CCCCCCCCCCNC(=O)Cn3cc(C[C@@H](C)O)nn3)CC2)n1	B2AR ag 72.2 (no result: TLR4 MyD88 comp)
COc1ccc(-c2nc(NC(=O)c3n[nH]c(=O)c4ccccc34)sc2C)cc1	A1 inh 6.7
C#CCOCCOCCOCCNc1nc(N2CCN(C(=O)CCCCCCCCCCNC(=O)[C@@H](CCSC)n3cc(CCO)nn3)CC2)nc(N2CCN(C(=O)CCCCCCCCCCNC(=O)[C@H](CCCN=C(N)N)n3cc(C[C@@H](C)CC)nn3)CC2)n1	B2AR ag 58, NOD2-RIPK2 inh 41 (no result: TLR4 MyD88 comp)
O=C(NCC1CCCO1)c1cn(-c2ccccc2)nc1-c1ccccc1 (stereo not given)	none
Cc1ccc(NC2=C/C(=N\S(=O)(=O)c3cccs3)c3ccccc3C2=O)c(C)c1	B2AR ag 63.7
Cc1ccc(C)c(S(=O)(=O)N2CCCC2CNC(=O)C(=O)NC2CCCC2)c1 (stereo not given)	B2AR ag 60.6 (no result: TLR4 MyD88 comp)
Cc1cccn2c(=O)c3cc(C(=O)NCCc4ccccc4)c(=N)n(Cc4ccco4)c3nc12	NTR1 ag 57.1 (no result: TLR4 MyD88 comp)
O=C(Nc1ncc2c(n1)CC(c1ccccc1)CC2=O)c1ccco1 (stereo not given)	none
COc1ccc(-c2noc(CCC(=O)NCCc3ccccc3)n2)cc1OC	none (no result: TLR4 MyD88 comp)
c1ccc(-c2nc3c4ccccc4ccn3c2CN2CCOCC2)cc1	none (no result: TLR4 MyD88 comp)
CS(=O)(=O)c1cc([N+](=O)[O-])c(Sc2nc3ccccc3[nH]2)c([N+](=O)[O-])c1	B2AR ag 63.2
O=c1cnn(Cc2ccc(F)cc2)c2ccccc12	none (no result: TLR4 MyD88 comp)
NC(=O)c1cccc(-c2ccnc3c2CC(C(=O)Nc2ccc(Cl)cc2)O3)c1 (stereo not given)	none (no result: B2AR ag, TLR4 MyD88 comp, A1 inh, TLR9-MyD88 inh, NTR1 ag)
O=Cc1nccc2ccccc12	B2AR ag 60.7 (no result: TLR4 MyD88 comp, A1 inh, NTR1 ag)
Cc1ccc(Nc2cc(C)nn2-c2nc(C)cc(C)n2)cc1	none
COc1ccc(C(=O)/C=C/C(=O)N(CC(=O)NC2CCCCC2)Cc2ccc(F)cc2)c(O)c1	B2AR ag 123.3 (no result: A1 inh, NTR1 ag)
COc1ccc2c(c1)C(=NNC(=O)c1ccccn1)c1cc(OC)ccc1-2	B2AR ag 42.5
Cc1c(C(=O)N/N=C/c2cccnc2)sc(=S)n1C	B2AR ag 42.4
Cc1ccccc1/C=N/Nc1ccnc2cc(Cl)ccc12	B2AR ag 48.2 (no result: NTR1 ag)
Oc1ccc(C[C@H]2CNC(=S)N2C[C@H]2CCCN2C[C@H](Cc2ccccc2)N2C[C@H](Cc3ccccc3)N(CC3CCCCC3)C2=S)cc1	none (no result: B2AR ag, TLR4 MyD88 comp, A1 inh, TLR9-MyD88 inh, NTR1 ag)
O=C1C(Nc2ccc(O)cc2)=C/C(=N/S(=O)(=O)c2cccs2)c2ccccc21	B2AR ag 61.4 (no result: A1 inh, NTR1 ag)
O=C(O)CC(NC(=O)C12CC3CC(CC(C3)C1)C2)c1ccc(Cl)cc1 (stereo not given)	none (no result: TLR4 MyD88 comp)
CCCCC/C=C\C[C@H](O)/C=C/c1cccc(C[C@H](O)CCCCO)n1	none
COc1cc(C(=O)OCC(=O)N2CCN(C(C)=O)CC2)ccc1OCC(C)C	none (no result: TLR4 MyD88 comp)
O=C(/C=C/c1ccc2c(c1)OCO2)NCCSCc1c(Cl)cccc1Cl	B2AR ag 77
COc1cccc(N=c2oc3c(C)ncc(CO)c3cc2C(=O)Nc2ccccc2OC)c1	none (no result: B2AR ag, NOD2-RIPK2 inh, A1 inh, TLR9-MyD88 inh, NTR1 ag)
C#CCOCCOCCOCCNc1nc(N2CCN(C(=O)CCCCCCCCCCNC(=O)[C@H](CCCCN)n3cc(C[C@@H](C)CC)nn3)CC2)nc(N2CCN(C(=O)CCCCCCCCCCNC(=O)[C@H](CCCN=C(N)N)n3cc(C[C@@H](C)CC)nn3)CC2)n1	B2AR ag 42, NOD2-RIPK2 inh 73, TLR9-MyD88 inh 34 (no result: TLR4 MyD88 comp)
Cc1ccc(Cl)cc1NC1=C/C(=N\S(=O)(=O)c2cccs2)c2ccccc2C1=O	B2AR ag 44.9!
CCOc1ccccc1OCCCC(=O)N(C)CC(=O)Nc1cc(C)ccc1C	none
CS(=O)(=O)N(CC(=O)NC1CCCCC1)Cc1ccc(F)cc1	none
O=c1c2nnn(-c3cccc(F)c3)c2ncn1Cc1ccccn1	none
Cc1nnsc1C(=O)Nc1ccc(S(=O)(=O)N2CCCCC2C)cc1 (stereo not given)	none (no result: TLR4 MyD88 comp)
N#CC(C#N)=C1C=CC=CN1/C(=C\c1ccccc1Cl)C(=O)c1ccccc1	B2AR ag 105.3, A1 inh 14.4 (no result: NTR1 ag)
CCOc1ccc(OCCC(=O)NNC(=O)c2cc(OC)c(OC)c(OC)c2)cc1	B2AR ag 83.1 (no result: TLR4 MyD88 comp)
N=C1/C(=C\c2ccc(-c3cccc(Cl)c3)o2)C(=O)N=C2SC=C(c3ccccc3)N12	B2AR ag 57.5
Cc1ccc(N2C(=O)C3C(c4ccccc4)N4CCCN4C3(C)C2=O)cc1 (stereo not given)	B2AR ag 43.5
O=C(Nc1ccc2oc(-c3ccccc3)nc2c1)c1ccccc1F	none
CS(=O)(=O)c1nc(-c2cccs2)cc(C(F)(F)F)n1	A1 inh 8.2 (no result: B2AR ag, NOD2-RIPK2 inh, TLR9-MyD88 inh)
C#CCOCCOCCOCCNc1nc(N2CCN(C(=O)CCCCCCCCCCNC(=O)[C@H]([C@@H](C)CC)n3cc(CCCCN=C(N)N)nn3)CC2)nc(N2CCN(C(=O)CCCCCCCCCCNC(=O)[C@@H]([C@H](C)O)n3cc(C)nn3)CC2)n1	B2AR ag 104.2, NOD2-RIPK2 inh 40.5 (no result: TLR4 MyD88 comp)
CCc1ccc(S(=O)(=O)/N=C2/C=C(Sc3ncn[nH]3)C(=O)c3ccccc32)cc1	B2AR ag 55.1 (no result: NTR1 ag)
O=C(CS(=O)c1ccc(C(F)(F)F)cc1[N+](=O)[O-])Oc1ccccc1 (stereo not given)	B2AR ag 98.3, A1 inh 9.2
Oc1ccc(Br)cc1/C=N/Nc1nc(N2CCCCC2)nc(N2CCOCC2)n1	none (no result: B2AR ag, NOD2-RIPK2 inh, TLR9-MyD88 inh)
CCOc1ccc(Nc2nc(Cc3nnc(SCC(=O)NCC4CCCO4)n3C)cs2)cc1 (stereo not given)	none
Cc1noc(C)c1CSCC(=O)N(C)CC(=O)Nc1ccc(Cl)c(Cl)c1	A1 inh 9.7 (no result: TLR4 MyD88 comp)
CCOC(=O)N1CCC(NC(=S)Nc2ccc3nc(N4CCN(CC)CC4)cc(C)c3c2)CC1	B2AR ag 50.2
CSC1=NC(=O)/C(=C/c2ccc(SC)cc2)S1	none
C#CCOCCOCCOCCNc1nc(N2CCN(C(=O)CCCCCCCCCCNC(=O)Cn3cc(CCCCCN)nn3)CC2)nc(N2CCN(C(=O)CCCCCCCCCCNC(=O)[C@@H]([C@H](C)O)n3cc(C)nn3)CC2)n1	B2AR ag 55.0 (no result: TLR4 MyD88 comp)
O=C(O)/C=C/C(=O)c1ccc2c(c1)CCc1ccccc1-2	B2AR ag 95.8 (no result: TLR4 MyD88 comp)
COc1c(Cl)cnn(-c2ccccc2)c1=O	none
COc1ccc(C(C#N)=C2C=C(Cl)C(=NO)C=C2Cl)cc1	none (no result: B2AR ag, TLR4 MyD88 comp, A1 inh, NTR1 ag)
O=C(COc1ccc2c3c(c(=O)oc2c1)CCC3)Nc1ccccn1	B2AR ag 61 (no result: TLR4 MyD88 comp)
